From PubChem BioAssay (Tox21) come the findings set out here.

Each structure is given as a SMILES string. Inconclusive results are not listed. A structure can be active in one record and inactive in another. Activity calls are given as the source filed them. Calls come from the whole dose curve; as a rule, active = well fitted curve in the direction sought with a large enough effect in the repeat runs; inconclusive = weak or mixed curves; inactive = no such curve, though single readings can be large; an effect the other way counts as inactive or inconclusive.

Assay [1] is described as follows: A CellTox Green Cytotoxicity Assay to monitor cytotoxicity in HEK293 cells - 32 hour (AID 1224881). Note: nearly all actives have a fitted effect of over 40% in size. Note: potency is the fitted concentration of half-maximal effect. The gist of the method:
(§1)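 Nonlytic real-time cytotoxicity: HEK293 + CellTox Green reagent plated, 5 h preincubation, pintool compound addition (23 nL in DMSO), 37 C for 40 h, fluorescence measured at successive time points.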

Assay [2] is described as follows: A CellTox Green Cytotoxicity Assay to monitor cytotoxicity in HepG2 cells - 0 hour (AID 1224882). Note: nearly all actives have a fitted effect of over 35% in size. Note: potency is the fitted concentration of half-maximal effect. The gist of the method:
(§2)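 Read-out is fluorescence of a cyanine dye excluded from live cells that stains DNA of dead HepG2 cells, with signal proportional to cytotoxicity. Plates were read at 0, 8, 16, 24, 32 and 40 h after compound addition.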

Assay [3] in a line: A CellTox Green Cytotoxicity Assay to monitor cytotoxicity in HepG2 cells - 32 hour (AID 1224883). Note: nearly all actives have a fitted effect of over 50% in size. Note: potency is the fitted concentration of half-maximal effect. The gist of the method:
as §2

A short description of assay [4]: A CellTox Green Cytotoxicity Assay to monitor cytotoxicity in HEK293 cells - 8 hour (AID 1224884). Note: nearly all actives have a fitted effect of over 35% in size. Note: potency is the fitted concentration of half-maximal effect. The gist of the method: as §1
Assay [5] in a line: qHTS RealTime-Glo MT Cell Viability Assay in HepG2 cells - 16 hour (AID 1224885). Note: nearly all actives have a fitted effect of over 50% in size. The gist of the method:
(§3)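 HepG2 cells (600/well) were dispensed with RealTime-Glo reagents, incubated 5 h at 37 °C, then treated with compounds in DMSO for up to 40 h. Nonlytic NanoLuc luminescence reflecting viable cells was read at each stated time point.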
(In general: In qHTS, concentration-response curves come from the screen itself.)

Assay [6] in a line: qHTS RealTime-Glo MT Cell Viability Assay in HEK293 cells - 24 hour (AID 1224886). Note: top concentration of the series differs between compounds; nearly all actives have a fitted effect of over 50% in size. The gist of the method:
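HEK293 cells seeded with NanoLuc/prosubstrate reagent, rested 5 h at 37 C, then dosed and kept at 37 C up to 40 h. Nonlytic real-time luminescence from viable cells read at 0, 8, 16, 24, 32 and 40 h.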

Assay [7] is described as follows: qHTS RealTime-Glo MT Cell Viability Assay in HEK293 cells - 8 hour (AID 1224887). Note: top concentration of the series differs between compounds; nearly all actives have a fitted effect of over 50% in size. The gist of the method: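 Cells were seeded together with NanoLuc luciferase and a prosubstrate that viable cells reduce to a luciferase substrate. After a 5 h incubation at 37 C/5% CO2, compounds were added and luminescence was measured repeatedly during 40 h of treatment.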
Assay [8] in a line: A CellTox Green Cytotoxicity Assay to monitor cytotoxicity in HEK293 cells - 16 hour (AID 1224888). Note: nearly all actives have a fitted effect of over 35% in size. Note: potency is the fitted concentration of half-maximal effect. The gist of the method:
as §1

Assay [9] in a line: qHTS RealTime-Glo MT Cell Viability Assay in HepG2 cells - 0 hour (AID 1224889). Note: nearly all actives have a fitted effect of over 50% in size. Note: potency is the fitted concentration of half-maximal effect. The gist of the method: as §3
Assay [10] can be described thus: A CellTox Green Cytotoxicity Assay to monitor cytotoxicity in HepG2 cells - 8 hour (AID 1224890). Note: nearly all actives have a fitted effect of over 45% in size. Note: potency is the fitted concentration of half-maximal effect. The gist of the method:
as §2

Regarding `c1ccc(CC2=NCCN2)cc1`, the Potency entry in [1], in assay [2], in assay [3], in assay [4], in assay [5] and in assay [6] was “inactive” throughout. Besides, the Potency entry in [7], in assay [8], in [9] and in assay [10] was “inactive” in each case.
For the molecule `Cc1cc2c(cc1S(N)(=O)=O)S(=O)(=O)CCC2`, the Potency entry in assay [1], in assay [2], in [3], in assay [4], in assay [5] and in assay [6] was “inactive” each time. For the same molecule, the Potency result in [8] and in assay [9] was “inactive” each time.
On to `CC(=O)OCC(=O)[C@@]1(O)CC[C@H]2[C@@H]3CCC4=CC(=O)CC[C@]4(C)[C@H]3C(=O)C[C@@]21C`, for which the Potency entry in assay [1], in assay [2], in [3], in assay [4], in assay [5] and in [6] was “inactive” in each case. Also, the Potency entry in assay [7], in assay [8] and in assay [10] was “inactive” in each case. For the same molecule, the Potency in assay [9] is 1.07 µM (active).
As to `CCCCOCCOCCOCc1cc2c(cc1CCC)OCO2`, the Potency result in assay [1], in assay [2], in assay [4], in [5], in assay [6] and in assay [7] was “inactive” each time. For the same molecule, the Potency result in assay [8], in assay [9] and in assay [10] was “inactive” throughout. Also, in assay [3], the Potency was 22.1 µM (active) and inactive.
Take `CN(C)CCCSc1ccccc1NC(=O)/C=C/c1ccccc1`: the Potency in [1] was 19 µM (active); in assay [2] it was 19 µM (active); in assay [3], 19 µM (active); in [4], 16.9 µM (active); in assay [8], 16.9 µM (active); in [10] it was 19 µM (active). Besides, the Potency result in assay [5], in [6], in assay [7] and in assay [9] was “inactive” throughout.
As for `CCN1CCC[C@H]1CNC(=O)c1cc(S(N)(=O)=O)ccc1OC`, the Potency entry in assay [1], in assay [2], in [3], in assay [4], in [5] and in assay [6] was “inactive” throughout. The Potency entry in [7], in assay [8], in assay [9] and in [10] was “inactive” each time.
Regarding `CCN1CCC[C@H]1CNC(=O)c1c(O)c(Cl)cc(Cl)c1OC`, the Potency entry in [1], in [2], in assay [3], in [4], in [5] and in [6] was “inactive” each time. The Potency result in assay [7], in assay [8], in assay [9] and in [10] was “inactive” each time.
Consider `CCOC(C)(C)C`, for which the Potency result in assay [1], in [2], in assay [3], in [4], in [5] and in assay [6] was “inactive” throughout. Besides, the Potency entry in assay [8], in [9] and in [10] was “inactive” each time.
`CC(C)NCCCC1(C(N)=O)c2ccccc2-c2ccccc21`: the Potency entry in assay [1], in assay [2], in assay [3], in assay [4], in [5] and in assay [6] was “inactive” throughout. Further, the Potency result in assay [7], in assay [8], in [9] and in assay [10] was “inactive” each time.
On to `O=C(O)CCCl`, for which the Potency result in assay [1], in assay [2], in assay [3], in assay [4], in [5] and in [6] was “inactive” in each case. Also, the Potency entry in assay [7], in [8], in assay [9] and in assay [10] was “inactive” each time.
With `CCCCCOC(=O)CCCCC`, the Potency entry in assay [1], in assay [2], in [3], in assay [4], in assay [5] and in [6] was “inactive” each time. The Potency entry in assay [7], in assay [8], in assay [9] and in [10] was “inactive” throughout.
With `CC/C=C\CC/C=C/C(OCC)OCC`, the Potency result in assay [1], in [2], in [3], in assay [4], in assay [5] and in assay [6] was “inactive” each time. Besides, the Potency result in assay [7], in assay [8], in assay [9] and in assay [10] was “inactive” in each case.
Take `O=c1[nH]c(=O)n([C@H]2C[C@H](O)[C@@H](CO)O2)cc1I`: the Potency result in assay [1], in assay [2], in [3], in assay [4], in assay [5] and in assay [6] was “inactive” throughout. The Potency entry in assay [7], in [8], in assay [9] and in assay [10] was “inactive” throughout.
Consider `CCN(CC)CCOCCOC(=O)C1(c2ccccc2)CCCC1`, for which the Potency result in [1], in [2], in [3], in assay [4], in assay [5] and in [6] was “inactive” each time. The Potency entry in [7], in assay [8], in [9] and in assay [10] was “inactive” in each case.
`C=COCC1CCC(CO)CC1` (configuration not stated): the Potency entry in assay [1], in assay [2], in assay [3], in [4], in [5] and in assay [6] was “inactive” each time. Further, the Potency entry in [8], in assay [9] and in [10] was “inactive” each time.
For the molecule `Cc1cccc(C)c1NC(=O)C(C)N` (configuration not stated), the Potency in assay [1] is 19 µM (active); in [2], 21.3 µM (active); in assay [3], 21.3 µM (active); in assay [4], 19 µM (active); in [8], 19 µM (active); in assay [10], 21.3 µM (active). The Potency entry in assay [5], in assay [6], in assay [7] and in [9] was “inactive” throughout.
On to `Nc1c[n+](N2CCOCC2)no1`, for which the Potency result in [1], in [2], in assay [3], in assay [4], in [5] and in assay [6] was “inactive” throughout. Also, the Potency entry in assay [7], in [8], in assay [9] and in [10] was “inactive” throughout.
Regarding `NC(CSCC(=O)O)C(=O)O` (configuration not stated), the Potency result in [1], in assay [2], in assay [3], in assay [4], in assay [5] and in assay [6] was “inactive” throughout. In addition, the Potency entry in assay [7], in assay [8], in [9] and in assay [10] was “inactive” throughout.
With `Cc1c(O)cccc1O`, the Potency result in [1], in [2], in assay [3], in [4], in [5] and in [6] was “inactive” throughout. Moreover, the Potency result in assay [7], in assay [8], in assay [9] and in [10] was “inactive” in each case.
With `NC(=O)Nc1ccccc1`, the Potency result in assay [1], in [2], in assay [3], in assay [4], in assay [5] and in assay [6] was “inactive” in each case. Moreover, the Potency entry in assay [7], in assay [8], in assay [9] and in assay [10] was “inactive” each time.
`Nc1ccccc1S(=O)(=O)O`: the Potency result in assay [1], in assay [2], in assay [3], in assay [4], in [5] and in assay [6] was “inactive” in each case. Besides, the Potency entry in assay [7], in assay [8], in [9] and in assay [10] was “inactive” throughout.
As for `O=C(O)Cc1ccc(CCNS(=O)(=O)c2ccc(Cl)cc2)cc1`, the Potency result in [1], in [2], in [3], in assay [4], in assay [5] and in assay [7] was “inactive” throughout. Besides, the Potency entry in assay [8], in [9] and in [10] was “inactive” each time.
As for `CCOC(=O)CC(C)=O`, the Potency entry in [1], in assay [2], in assay [3], in assay [4], in [5] and in assay [7] was “inactive” throughout. For the same molecule, the Potency result in assay [8] and in [9] was “inactive” in each case.
For `CCCN1CCCC[C@H]1C(=O)Nc1c(C)cccc1C`, the Potency entry in assay [1], in [2], in [3], in [4], in [5] and in assay [7] was “inactive” in each case. Also, the Potency entry in assay [8], in assay [9] and in assay [10] was “inactive” each time.
